Records with an inconclusive call do not appear. Values without a mark were called inactive. Calls follow the shape of the dose curve; as a rule, active = well fitted cell-killing curve with a large enough effect in the repeat runs (not every such curve was filed as active); inconclusive = weak or mixed curves, or effect the other way; inactive = no such curve, though single readings can be large or run the other way.
Experiment: qHTS assay to identify small molecule antagonists of the farnesoid-X-receptor (FXR) signaling pathway - cell viability counter screen (AID 743221); also: nearly all actives have a fitted effect of over 50% in size
Conditions: FXR-bla HEK293T viability, CellTiter-Glo luminescence, 16 h; series mostly up to 62.6 µM; activity change, negative = cytotoxicity: at the top concentration
Excerpt: National Center for Advancing Translational Sciences [NCATS]
NIH Chemical Genomics Center [NCGC]
U.S. Environmental Protection Agency [EPA]
National Institutes of Environmental Health Sciences [NIEHS]
National Toxicology Program [NTP]
U.S. Food and Drug Administration [FDA]
The farnesoid-X-receptor (FXR), a nuclear hormone receptor, is highly expressed in liver, intestine, kidney and adrenal cortex. Natural ligands of FXR are the bile acids (Cholic acid, Chenodeoxy cholic acid etc). FXR is an important regulator of diverse metabolic pathways, including the bile acid homeostasis, lipid and glucose metabolisms. FXR regulates the expression of target genes by binding either as a monomer or as a heterodimer with the retinoid X receptor (RXR). Numerous studies have reported that FXR exerts protective function during cholestasis, diabetes, liver regeneration, and cancer. To identify compounds that inhibit FXR signaling, GeneBLAzer FXR-UAS-bla HEK 293T cell line (Invitrogen, Carlsbad, CA) containing a beta-lactamase reporter gene under the control of a UAS response element was used to screen the Tox21 10K compound library. The cytotoxicity of the Tox21 compound library against the FXR-bla cell line was tested in parallel by measuring the cell viability using CellTiter-Glo assay in the same wells.
Tox21 Assay Protocol Summary:
FXR-bla cells were dispensed at 5000 cells/5uL/well in 1536-well black wall/clear bottom plates using a Multidrop Combi (Thermo Fisher Scientific, Waltham, MA) dispenser. After the assay plates were incubated at 37 C and 5% CO2 for 5 h, 23 nL of compounds dissolved in DMSO, positive controls or DMSO only was transferred to the assay plate by a Pintool station (Kalypsys, San Diego, CA), followed by addition of 1 uL Chenodeoxycholic acid (50 uM, final concentration in the wells). The assay plates were incubated at 37C for 16 h. After 1 uL of LiveBLAzerTM B/G FRET substrate was added using a Bioraptr Flying Reagent Dispenser (FRD) workstation (Beckman Coulter, Indianapolis, IN), the plates were incubated at room temperature for 2 h, and fluorescence intensity was measured by an Envision plate reader (PerkinElmer, Shelton, CT). For cell viability readout that measures cytotoxicity, 4uL/well of CellTiter-Glo reagent was added into the assay plates using a Bioraptr FRD. After 30 min incubation at room temperature, the luminescence intensity in the plates was measured using a ViewLux plate reader (PerkinElmer).
% is scaled to controls: 0 for no effect and ±100 for the full control effect.

In order of falling “activity change, negative = cytotoxicity” value:
1. CCCCCCCCC(CO)CCCCCC (stereo not given)  15.3%
2. CCCCCCCCCC(=O)OCC  13.4%
3. CCCCCc1ccc(N)cc1  12.7%
4. CC(=O)/C=C/C1C(C)=CCCC1(C)C (stereo not given)  12.7%
5. Cc1c(Cn2ccnc2)c2ccccc2n1CCC(=O)O  8.98%
6. O=C(c1ccccc1)c1ccc2n1CCC2C(=O)O (stereo not given)  7.96%
7. CCN(CC)CCc1nc(-c2ccccc2)no1  7.63%
8. O=C(O)c1cn(C2CC2)c2cc(Cl)c(F)cc2c1=O  7.18%
9. CN(c1nccc(=O)[nH]1)C1CCN(c2nc3ccccc3n2Cc2ccc(F)cc2)CC1  6.62%
10. CCCCCOC(=O)COc1cc(N2C(=O)C3=C(CCCC3)C2=O)c(F)cc1Cl  5.37%
11. CC(C(=O)O)c1ccc(-c2ccccc2)c(F)c1 (stereo not given)  4.88%
12. C=C(C)C(=O)OCCOc1ccccc1  2.97%
13. CC1(C)CCC(C)(C)c2cc(NC(=O)c3ccc(C(=O)O)cc3)ccc21  2.84%
14. CCCCOC(=O)c1ccccc1C(=O)OCC(CC)CCCC (stereo not given)  2.73%
15. Cc1cc(C)c(S(=O)(=O)O)cc1N=Nc1cc(S(=O)(=O)O)c2ccccc2c1O  2.22%
16. CCN(CC)CCOC(=O)C1(c2ccccc2)CCCC1  1.22%
17. Cc1cc(CC(=O)O)c(C)n1-c1ccc(Cl)cc1  0.44%
18. O=C(O)C(c1ccc(Cl)cc1)c1ccc(Cl)cc1  0.0543%
19. N=C(N=C(N)N)N1CCOCC1  -0.283%
20. CC1=CCC(C(C)C)C=C1 (stereo not given)  -0.306%
21. Cn1c(NCCN(CCO)CCCc2ccc([N+](=O)[O-])cc2)cc(=O)n(C)c1=O  -1.66%
22. CCN1CCC[C@H]1CNC(=O)c1c(OC)ccc(Br)c1OC  -1.79%
23. C#CCOC(=O)[C@@H](C)Oc1ccc(Oc2ncc(Cl)cc2F)cc1  -2.38%
24. NC(N)=N/N=C/c1c(Cl)cccc1Cl  -3.43%
25. Cn1sccc1=O  -7.83%
26. SC1CCCC1  -9.34%
27. CN1CCN(C2=Nc3ccccc3Sc3ccc(Cl)cc32)CC1  -9.91%
28. Cc1cccc(C(C)(C)C)c1O  -11.8%
29. Cc1ccc(C(N)=O)cc1N  -12.3%
30. CCCCC(CC)COCCCN (stereo not given)  -13.2%
31. CN1CCC(OC(c2ccccc2)c2ccccc2)CC1  -15.8%
32. CCOC(=O)C1=NN(c2ccccc2)C(=O)C1  -17.6%
33. CC(=O)SCc1ccco1  -17.9%
34. C=Cc1c(C)c2cc3[nH]c(cc4nc(cc5nc(cc1[nH]2)C(C)=C5CCC(=O)O)C(CCC(=O)O)=C4C)c(C)c3C=C  -20.2%
35. CCN(CC)C(C)CN1c2ccccc2Sc2ccccc21 (stereo not given)  -22.4%
36. O=S1(=O)N=C(O)c2ccccc21  -22.5%

In order of rising “activity change, negative = cytotoxicity” value:
1. Cc1ccc(C)o1  5.05% [at 81.1 µM]
2. O=C(CC(=O)c1ccccc1)c1ccccc1  5.57% [at 81.1 µM]
3. COc1ccc(C(C)=O)cc1  7.27% [at 81.1 µM]
4. COC(=O)C(C)=O  14.6% [at 81.1 µM]

— PubChem BioAssay (Tox21)
